From PubChem BioAssay AID761 (NMMLSC, 2007)
Among all 190,000 compounds or so, about 400 (0.21%) were called active. Another 2% or so got no clear call; they are omitted. The sample as a whole holds a higher share of actives than the screen did. Values without a mark were called inactive.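 Rule for the calls: active = percent activity GTP binding at least 20 points away from the 100% baseline, either down as inhibitor or up as activator; inconclusive = compound flagged as likely green fluorescent from well-wide comparison; inactive = the rest.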

molecular target: Cell division control protein 42 homolog (Homo sapiens) (UniProt P60953); experiment: wildtype Cdc42 fluorescent GTP binding changes, either direction – biochemical, multiplex bead flow cytometry, Bodipy-GTP, primary screen (AID 761); settings: GST-Cdc42 beads, at 10 µM, actives lie on both sides;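 note: median bead fluorescence of bound Bodipy-FL-GTP at 100 nM; 0% = excess unlabeled GTP control and 100% = no compound control; below 100% means less GTP binding so inhibitor and above means activator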
Sequence (P60953 whole entry, looked up): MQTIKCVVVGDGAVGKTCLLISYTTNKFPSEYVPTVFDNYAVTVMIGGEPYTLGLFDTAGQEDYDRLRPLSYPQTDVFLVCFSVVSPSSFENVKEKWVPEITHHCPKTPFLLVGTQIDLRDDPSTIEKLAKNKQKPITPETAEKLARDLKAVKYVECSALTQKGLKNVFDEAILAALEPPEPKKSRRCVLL

Going from `NS(=O)(=O)c1ccc(CCNC(=O)c2ccc(Cl)cc2[N+](=O)[O-])cc1` to `O=C(COC(=O)CCc1ccc(S(=O)(=O)N2CCOCC2)cc1)Nc1cccc(Cl)c1`, the percent activity (GTP binding) rises from 92% to 97%.

Compared with `COC(=O)c1ccc(-n2cnc3ccccc32)nc1`, `N/C(=N\OC(=O)c1ccc([N+](=O)[O-])cc1)c1ccccn1` is higher in percent activity (GTP binding): 95% for the first, 96% for the second.

`CCC(C)NCC(=O)Nc1ccc([N+](=O)[O-])cc1C(=O)Nc1ccccc1F` (centres undefined) and `COc1ccc(C)cc1NC(=O)Nc1ccccc1SC` are the same in percent activity (GTP binding): 98% for the first, 98% for the second.

First: CCCn1nc(Oc2nc(NC(C)C)nc(N(C)C)n2)ccc1=O
Second: COc1ccc(Cl)cc1NC(=O)NC(C)C(C)(C)C (centres undefined)
The percent activity (GTP binding) of the first is lower: 97% for the first, 101% for the second.

Going from `CN(C)c1nnnn1-c1ccc(Cl)cc1` to `CCN1CC(CN(C)Cc2nc(-c3ccc(Cl)cc3)no2)CC1=O` (centres undefined), the percent activity (GTP binding) rises from 96% to 101%.

`O=C(/C=C/c1ccccc1[N+](=O)[O-])OC1CCCCC1=O` (centres undefined) and `O=C(NCC(O)c1ccc([N+](=O)[O-])cc1)C1CCCCC1` (centres undefined) are the same in percent activity (GTP binding): 97% for the first, 97% for the second.

Going from `O=C(N/N=C/c1ccco1)c1ccc(C(=O)N/N=C/c2ccco2)o1` to `CC(=O)Nc1ccc(NC(=O)CSc2nnc(COc3ccccc3C)n2CC2CCCO2)cc1` (centres undefined), the percent activity (GTP binding) rises from 84% to 99%.

`O=C(Nc1ccc([N+](=O)[O-])cc1)C1CC12CCC2` (centres undefined) and `Cc1cc(NC(=O)CSc2nccn2-c2ccc([N+](=O)[O-])cc2)no1` are the same in percent activity (GTP binding): 96% for the first, 96% for the second.

First: O=C(/C=C/c1ccc(Cl)cc1Cl)c1cccnc1
Second: O=C(Nc1cccnc1)c1ccc(Cl)c([N+](=O)[O-])c1
The percent activity (GTP binding) of the first is lower: 88% for the first, 96% for the second.

First: CC(=O)C1=C(C)NC2=C(C(=O)CC(C)(C)C2)C1C (centres undefined)
Second: C=CCO/N=C/C1=C(O)C(C(=O)OC)C(C)(C)CC1=O (centres undefined)
The percent activity (GTP binding) of the first is lower: 96% for the first, 108% for the second.

First: CN(CCOc1ccccc1)Cc1nc2cc(Cl)ccc2c(=O)[nH]1
Second: CCn1c(COc2c(C)cccc2C)nnc1SCc1nc2ccccc2c(=O)[nH]1
The percent activity (GTP binding) of the first is lower: 93% for the first, 94% for the second.

Going from `O=C(CC1Nc2ccccc2NC1=O)Nc1ccccc1NC(=O)CC1Nc2ccccc2NC1=O` (centres undefined) to `COc1cccc(NC(=O)CC2C(=O)NCCN2C(=S)Nc2ccc(F)cc2)c1` (centres undefined), the percent activity (GTP binding) falls from 99% to 97%.

Compared with `Cc1nc2nc[nH]n2c(=O)c1C/C=C/c1ccccc1`, `O=C(/C=C/c1ccccc1)Oc1coc(CSc2ncccn2)cc1=O` is higher in percent activity (GTP binding): 89% for the first, 91% for the second.

First: COc1ccc(C(=O)C2CCCN(C(=O)c3cc4nc(C)cc(C)n4n3)C2)cc1F (centres undefined)
Second: COc1ccc(CN2CCCC(CNC(=O)c3ccc(F)cc3)C2)cc1OC (centres undefined)
The percent activity (GTP binding) of the first is higher: 99% for the first, 97% for the second.

First: O=C(c1ccccc1Cl)N(Cc1ccccc1F)N1C(=O)CCCC1=O
Second: Cc1ccccc1CN1C[C@@H]2C[C@@H](c3ccc4nsnc4c3)N3CCC[C@@]23C1=O
The percent activity (GTP binding) of the first is lower: 98% for the first, 101% for the second.

First: O=C(O)Cc1sc(-c2ccccc2)nc1-c1cccs1
Second: Nc1ccc(-c2sc(N)nc2-c2ccccc2)cc1
The percent activity (GTP binding) of the first is lower: 92% for the first, 97% for the second.

Going from `CCS(=O)(=O)C1=NSC2=NC(=O)/C(=C\c3cc(C)n(-c4cccc(OC)c4)c3C)C(=N)N21` to `CC(=O)N1CCc2cc(Br)cc(S(=O)(=O)CCC(=O)Nc3c(C)n(C)n(-c4ccccc4)c3=O)c21`, the percent activity (GTP binding) rises from 93% to 100%.

First: O=C(CN1CCC(O)(c2ccccc2)CC1)Nc1ccc2c(c1)OCCO2
Second: CN1CCN(c2nc(Nc3ccc(O)cc3)nc3ccccc23)CC1
The percent activity (GTP binding) of the first is higher: 97% for the first, 95% for the second.

Going from `Cc1ccc([N+](=O)[O-])c(OCCCNCC(C)O)c1` (centres undefined) to `CCCNCc1cc(OCC)c(OCC(=O)Nc2ccccc2)cc1Br`, the percent activity (GTP binding) falls from 103% to 96%.

Going from `CCCN(CCC)c1ccc(C(O)c2nnc(-c3ccccc3)o2)cc1` (centres undefined) to `CCOC(=O)CSc1nc2c(sc(=S)n2CCc2ccccc2)c(=O)n1Cc1ccco1`, the percent activity (GTP binding) rises from 95% to 99%.

First: O=S(=O)(NC1CC1)c1ccc2c3c(cccc13)CC2
Second: CCOC(=O)c1ccccc1NC(=S)N1CCC(C(N)=O)CC1
The percent activity (GTP binding) of the first is lower: 93% for the first, 97% for the second.

Compared with `Cc1cc2c(c(=O)n1Cc1ccco1)C(c1ccccc1)C(C#N)=C(N)O2` (centres undefined), `Cc1ccc(/C([O-])=C(/C(=S)NCc2ccco2)[n+]2ccccc2)cc1[N+](=O)[O-]` is lower in percent activity (GTP binding): 103% for the first, 95% for the second.

First: COC(=O)c1cc(NC(=O)CN2CCN(C(C)=O)CC2)cc(C(=O)OC)c1
Second: C=CCc1ccc(OCC(O)CN2CCN(Cc3ccccc3)CC2)c(OC)c1 (centres undefined)
The percent activity (GTP binding) of the first is higher: 99% for the first, 94% for the second.

First: Cc1cc(N2CCN(C)CC2)nc2ccc(NC(=S)N3CCOCC3)cc12
Second: Cc1ccc(CN2CCN(Cc3ccc4ncccc4c3)CC2CCO)cc1 (centres undefined)
The percent activity (GTP binding) of the first is higher: 96% for the first, 94% for the second.

Going from `CCOC(=O)C(CC)/C(C)=N\NC(=O)c1cccc(C)c1` (centres undefined) to `CCS(=O)(=O)c1ccc(C(=O)NC)c(Cl)c1Cl`, the percent activity (GTP binding) falls from 92% to 91%.

Going from `CCn1nc(C)c(CN2CCN(Cc3ccc(OC)c(C)c3C)C(CCO)C2)c1C` (centres undefined) to `CC(C)C(O)C1CCN(Cc2nc(Cc3ccccc3Cl)no2)CC1` (centres undefined), the percent activity (GTP binding) falls from 97% to 96%.

First: CC(=O)Nc1ccc(S(=O)(=O)Nc2ccc(-c3ccc4nnc(C)n4n3)cc2)cc1
Second: Cc1nccc(-c2ccc(-n3c(C)ccc3C)cc2)n1
The percent activity (GTP binding) of the first is lower: 89% for the first, 93% for the second.

First: O=C(NNc1cc(Cl)ccc1Cl)c1cccnc1Cl
Second: Cc1ccc(N2C(=O)C3CC3C2=O)cc1 (centres undefined)
The percent activity (GTP binding) of the first is lower: 97% for the first, 98% for the second.

`O=C(/C=C/c1ccc(Cl)c([N+](=O)[O-])c1)c1cccnc1` was tested, and the percent activity (GTP binding) was 79% (active).
With `CN(c1ccccc1)c1ccc(/C=c2\s/c(=C(/C#N)C(=O)C(C)(C)C)n(Cc3ccco3)c2=O)cc1` the percent activity (GTP binding) was 143% [activator] (active).
In the case of `Nc1[nH]c(=S)nc2nc(-c3ccccc3)c(-c3ccccc3)nc12`, the percent activity (GTP binding) is reported as 78% (active).
